Where “and” joins values, the source holds several entries; their conditions need not be identical. Equal entries are not always repeated. Hit rate of the full screen: of about 5,500 compounds, about 2,000 (36%) were called active. Roughly 18% stayed inconclusive and do not appear here. Some of the results follow. Unmarked numbers belong to inactive results. Rule as the data show it: active = normalized growth mostly below about 0.91 (no sharp cut-off); inconclusive = no clear call, values can overlap the other calls; inactive = mostly above about 0.92.
Experiment: chemical genetic growth profiling, strain panel (AID 1159580);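 also: tested at 20 µM; growth read once vehicle control cultures reached saturation at 30 °C; 1 = growth at the plate median or of vehicle wells; lower values mean less growth of the strain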
Conditions: S. cerevisiae deletion strains, growth OD

In the case of `CCCCCCc1ccc(O)cc1O`, the normalized growth (locus YAL013W, strain DEP1, stronger effect = lower value) was 0.677 (active), the normalized growth (locus YAL021C, strain ccr4, stronger effect = lower value) was 0.955 and the normalized growth (locus YAL026C, strain drs2, stronger effect = lower value) was 0.747 (active). The normalized growth (locus YAL030W, strain snc1, stronger effect = lower value) was 0.961, the normalized growth (locus YBL061C, strain skt5, stronger effect = lower value) was 0.927 and the normalized growth (locus YBR009C, strain hhf1, stronger effect = lower value) was 0.788 (active). For the same compound, the normalized growth (locus YBR021W, strain FUR4, stronger effect = lower value) was 0.977, the normalized growth (locus YBR023C, strain chs3, stronger effect = lower value) was 0.89 (active) and the normalized growth (locus YBR171W, strain sec66, stronger effect = lower value) was 0.973. The normalized growth (locus YBR229C, strain ROT2, stronger effect = lower value) was 0.967, the normalized growth (locus YBR231C, strain swc5, stronger effect = lower value) was 0.865 (active) and the normalized growth (locus YBR279W, strain paf1, stronger effect = lower value) was 0.968. The normalized growth (locus YCL011C, strain gbp2, stronger effect = lower value) was 0.896 (active), the normalized growth (locus YCL016C, strain dcc1, stronger effect = lower value) was 0.912 (active) and the normalized growth (locus YCL029C, strain bik1, stronger effect = lower value) was 0.877 (active). The normalized growth (locus YCL061C, strain MRC1, stronger effect = lower value) was 0.906 (active), the normalized growth (locus YCL069W, strain vba3, stronger effect = lower value) was 0.972 and the normalized growth (locus YCR088W, strain abp1, stronger effect = lower value) was 0.939. It also gave a normalized growth (locus YDL005C, strain med2, stronger effect = lower value) of 0.988, a normalized growth (locus YDL035C, strain GPR1, stronger effect = lower value) of 0.872 and a normalized growth (locus YDL040C, strain nat1, stronger effect = lower value) of 0.973. It also gave a normalized growth (locus YDL074C, strain BRE1, stronger effect = lower value) of 0.786, a normalized growth (locus YDL101C, strain DUN1, stronger effect = lower value) of 0.95 and a normalized growth (locus YDL185W, strain tfp1, stronger effect = lower value) of 0.956. For the same compound, the normalized growth (locus YDL192W, strain arf1, stronger effect = lower value) was 0.798 (active), the normalized growth (locus YDR001C, strain nth1, stronger effect = lower value) was 0.975 and the normalized growth (locus YDR069C, strain doa4, stronger effect = lower value) was 0.939. The normalized growth (locus YDR101C, strain arx1, stronger effect = lower value) was 0.84 (active), the normalized growth (locus YDR137W, strain rgp1, stronger effect = lower value) was 0.608 (active) and the normalized growth (locus YDR150W, strain NUM1, stronger effect = lower value) was 0.942. The normalized growth (locus YDR159W, strain sac3, stronger effect = lower value) was 0.525 (active), the normalized growth (locus YDR162C, strain NBP2, stronger effect = lower value) was 0.884 and the normalized growth (locus YDR195W, strain ref2) was 1.12. For the same compound, the normalized growth (locus YDR297W, strain sur2, stronger effect = lower value) was 0.948, the normalized growth (locus YDR318W, strain mcm21, stronger effect = lower value) was 0.794 (active) and the normalized growth (locus YDR334W, strain swr1, stronger effect = lower value) was 0.988. For the same compound, the normalized growth (locus YDR335W, strain msn5, stronger effect = lower value) was 0.96, the normalized growth (locus YDR388W, stronger effect = lower value) was 0.868 (active) and the normalized growth (locus YDR392W, strain spt3, stronger effect = lower value) was 0.283 (active). The normalized growth (locus YDR502C, strain sam2, stronger effect = lower value) was 0.814 (active), the normalized growth (locus YEL003W, strain gim4, stronger effect = lower value) was 0.911 (active) and the normalized growth (locus YEL037C, strain rad23, stronger effect = lower value) was 0.976. For the same compound, the normalized growth (locus YEL061C, strain CIN8 (second series), stronger effect = lower value) was 0.983, the normalized growth (locus YEL061C, strain CIN8, stronger effect = lower value) was 0.943 and the normalized growth (locus YER015W, strain faa2, stronger effect = lower value) was 0.978. It also gave a normalized growth (locus YER016W, strain bim1, stronger effect = lower value) of 1.05, a normalized growth (locus YER110C, stronger effect = lower value) of 0.987 and a normalized growth (locus YER111C, strain swi4, stronger effect = lower value) of 0.976. The normalized growth (locus YER155C, strain BEM2 (second series), stronger effect = lower value) was 0.642 (active), the normalized growth (locus YER155C, strain BEM2, stronger effect = lower value) was 0.875 (active) and the normalized growth (locus YER167W, strain BCK2, stronger effect = lower value) was 0.923. The normalized growth (locus YFR010W, strain ubp6, stronger effect = lower value) was 0.971, the normalized growth (locus YGL078C, strain dbp3, stronger effect = lower value) was 0.885 (active) and the normalized growth (locus YGL086W, strain mad1, stronger effect = lower value) was 0.783 (active). The normalized growth (locus YGL167C, strain pmr1, stronger effect = lower value) was 0.981, the normalized growth (locus YGL173C, strain kem1, stronger effect = lower value) was 0.883 (active) and the normalized growth (locus YGL227W, strain vid30, stronger effect = lower value) was 0.977. The normalized growth (locus YGL240W, strain doc1, stronger effect = lower value) was 0.899, the normalized growth (locus YGL248W, strain PDE1, stronger effect = lower value) was 0.868 (active) and the normalized growth (locus YGL253W, strain hxk2, stronger effect = lower value) was 0.893 (active). The normalized growth (locus YGR078C, strain PAC10, stronger effect = lower value) was 0.882, the normalized growth (locus YGR135W, strain pre9, stronger effect = lower value) was 0.85 (active) and the normalized growth (locus YGR252W, strain gcn5, stronger effect = lower value) was 0.752 (active). The normalized growth (locus YHR013C, strain ard1, stronger effect = lower value) was 0.822 (active), the normalized growth (locus YHR027C, strain rpn1, stronger effect = lower value) was 0.966 and the normalized growth (locus YHR030C, strain SLT2, stronger effect = lower value) was 0.804 (active). The normalized growth (locus YHR079C, strain IRE1 (second series), stronger effect = lower value) was 0.832 (active), the normalized growth (locus YHR079C, strain IRE1, stronger effect = lower value) was 0.862 and the normalized growth (locus YHR094C, strain hxt1, stronger effect = lower value) was 0.964. The normalized growth (locus YHR129C, strain ARP1, stronger effect = lower value) was 0.949, the normalized growth (locus YHR142W, strain chs7, stronger effect = lower value) was 0.838 (active) and the normalized growth (locus YHR200W, strain rpn10, stronger effect = lower value) was 0.903 (active). For the same compound, the normalized growth (locus YIL066C, strain RNR3, stronger effect = lower value) was 0.967, the normalized growth (locus YIL073C, strain SPO22, stronger effect = lower value) was 0.811 and the normalized growth (locus YIL125W, strain kgd1, stronger effect = lower value) was 0.88 (active). For the same compound, the normalized growth (locus YIR030C, strain dcg1, stronger effect = lower value) was 0.917 (active), the normalized growth (locus YJL092W, strain hpr5, stronger effect = lower value) was 0.943 and the normalized growth (locus YJL095W, strain BCK1 (second series), stronger effect = lower value) was 0.887 (active). The normalized growth (locus YJL095W, strain BCK1, stronger effect = lower value) was 0.737 (active) and 0.818 (active), the normalized growth (locus YJL115W, strain asf1, stronger effect = lower value) was 0.993 and the normalized growth (locus YJL129C, strain trk1, stronger effect = lower value) was 0.85 (active). For the same compound, the normalized growth (locus YJL134W, strain LCB3, stronger effect = lower value) was 0.96, the normalized growth (locus YJL154C, strain vps35, stronger effect = lower value) was 0.993 and the normalized growth (locus YJL164C, strain tpk1, stronger effect = lower value) was 0.841 (active). For the same compound, the normalized growth (locus YJL166W, strain qcr8, stronger effect = lower value) was 0.85 (active), the normalized growth (locus YJL168C, strain set2, stronger effect = lower value) was 0.947 and the normalized growth (locus YJL187C, strain SWE1 (second series), stronger effect = lower value) was 0.931.

Reference: PubChem BioAssay AID1159580 (chemical genetic matrix, 2015)
